Experimental findings from PubChem BioAssay (EPA / NIEHS) are described below.

Active and inactive are the calls of the source. Rule for the calls: active = hit-call score of the fitted dose curve at least 0.9, where 1 is the maximum; inactive = score below 0.9.

Chain of Transcription factor Sp1 (Homo sapiens) (P08047 whole entry, looked up): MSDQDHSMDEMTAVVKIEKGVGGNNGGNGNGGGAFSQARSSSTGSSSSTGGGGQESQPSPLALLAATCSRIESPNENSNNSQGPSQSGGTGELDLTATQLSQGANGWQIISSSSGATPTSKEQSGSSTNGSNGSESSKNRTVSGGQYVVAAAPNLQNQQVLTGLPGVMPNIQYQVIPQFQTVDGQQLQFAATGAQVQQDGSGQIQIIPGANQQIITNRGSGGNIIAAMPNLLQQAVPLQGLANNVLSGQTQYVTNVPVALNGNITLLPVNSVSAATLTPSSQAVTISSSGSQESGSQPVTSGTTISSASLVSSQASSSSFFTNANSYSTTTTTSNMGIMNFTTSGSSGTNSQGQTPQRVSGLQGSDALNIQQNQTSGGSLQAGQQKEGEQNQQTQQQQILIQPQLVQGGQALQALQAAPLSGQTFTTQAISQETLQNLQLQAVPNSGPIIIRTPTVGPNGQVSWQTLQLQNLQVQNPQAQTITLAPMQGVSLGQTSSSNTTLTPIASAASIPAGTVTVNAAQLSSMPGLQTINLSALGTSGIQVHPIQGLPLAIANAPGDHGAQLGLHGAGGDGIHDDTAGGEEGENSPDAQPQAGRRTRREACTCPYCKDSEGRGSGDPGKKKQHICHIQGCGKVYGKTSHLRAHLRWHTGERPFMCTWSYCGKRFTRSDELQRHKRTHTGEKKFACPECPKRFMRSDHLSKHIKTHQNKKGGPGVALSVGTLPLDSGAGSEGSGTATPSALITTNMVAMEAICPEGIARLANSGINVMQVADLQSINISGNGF

This test concerns the target Transcription factor Sp1 (Homo sapiens) (UniProt P08047). As to the kind of experiment: ATG_Sp1_CIS: Attagene CIS-FACTORIAL HepG2 Assay for human Specificity Protein 1 (Sp1) (AID 2282961). The following applies: HepG2 Sp1 cis-reporter transcription, actives raise or lower the signal. As for the experimental part:
ATG_CIS is a cell-based, multiplexed-readout assay that uses HepG2, a human liver cell line, with measurements taken at 24 hours after chemical dosing in a 24-well plate.ATG_Sp1_CIS is one of 52 assay component(s) measured or calculated from the ATG_CIS assay. It is designed to make measurements of mRNA induction, a form of inducible reporter, as detected with fluorescence intensity signals by Reverse transcription polymerase chain reaction (RT-PCR) and Capillary electrophoresis technology.Data from the assay component ATG_Sp1_CIS was analyzed into 1 assay endpoint. This assay endpoint, ATG_Sp1_CIS, was analyzed with bidirectional fitting relative to DMSO as the negative control and baseline of activity. Using a type of inducible reporter, measures of mRNA for gain or loss-of-signal activity can be used to understand the reporter gene at the transcription factor-level as they relate to the gene SP1. Furthermore, this assay endpoint can be referred to as a primary readout, because this assay has produced multiple assay endpoints where this one serves a reporter gene function. To generalize the intended target to other relatable targets, this assay endpoint is annotated to the dna binding intended target family, where the subfamily is zinc finger.
Human liver HepG2 cells are transiently transfected with multiple reporter transcription units (MRTUs) in 6-well plates using FuGene 6 reagent (Roche; 3 ml FuGene/1 mg DNA). The MRTU constructs are regulated by a cis-regulating element (promoter). […] A major difference between the CIS and TRANS system is that in CIS activities of endogenous TFs are measured, whereas the TRANS assay evaluates changes in activities of exogenous, chimeric NR-Gal4 proteins. […] At the end of 24 hour incubation, total RNA was isolated using TriZol reagent (Invitrogen). The isolated RNA is then reverse-transcribed using oligo(dT) primer and Mo-MLV reverse transcriptase (Invitrogen) with DNAse I (Ambion) treatment for 30 min. The one-tenth of the produced cDNA was amplified by PCR using Taq DNA polymerase (Invitrogen) and two reporter sequence-specific primers. The PCR products were fluorescently labeled by primer extension with 6-arboxyfluorescein (6-FAM) 5'-labeled reporter sequence-specific primer (2 min at 95 C, 20 s at 68 C and 10 min at 72 C) and these products were digested with 5U of HpaI (New England Biolabs) for 2h at 37 C. The fragments were purified using Qiaquick PCR columns (Qiagen), analyzed on an ABI 3130xL genetic analyzer (Applied Biosystems) with peak positions identified by using a set of X-rhodamine (ROX)-labeled MapMarker1000 molecular weight standards (BioVentures). The raw capillary electrophoresis data was processed using Attagraph software (Attagene).
In the case of `CC(=O)OCCC1CCCCC1`, the call was inactive. In the case of `COc1ccc([C@@H]2CC(=O)c3c(O)cc(O[C@@H]4O[C@H](CO[C@@H]5O[C@@H](C)[C@H](O)[C@@H](O)[C@H]5O)[C@@H](O)[C@H](O)[C@H]4O)cc3O2)cc1OC` it was “inactive”; in that of `CCCOC(=O)CCCCC(=O)OCCC`, “inactive”; in that of `Cc1ccccc1C`, “inactive”. On to `Cc1ccc2c(c1)C(=O)c1ccccc1C2=O`, for which the molecule was classed as inactive. The result for `CC[C@H]1OC(=O)[C@H](C)[C@@H](O[C@H]2C[C@@](C)(OC)[C@@H](O)[C@H](C)O2)[C@H](C)[C@@H](O[C@@H]2O[C@H](C)C[C@H](N(C)C)[C@H]2O)[C@](C)(O)C[C@@H](C)C(=NOCOCCOC)[C@H](C)[C@@H](O)[C@]1(C)O` reads “inactive”; that for `O=c1[nH]c(=O)c2[nH]c(=O)[nH]c2[nH]1`, “inactive”; that for `CCCCC(CC)COC(=O)c1ccccc1` (stereo not given), “inactive”. The result for `O=C(OCC1CCC2OC2C1)C1CCC2OC2C1` (stereo not given) reads “inactive”; that for `CCCCCCCOC(=O)CCC`, “inactive”.

In the case of `c1ccc(-c2ccccn2)nc1`, the molecule was called inactive. Regarding `CCN(CC)c1ccc(C(=O)c2ccccc2C(=O)O)c(O)c1`, the molecule was classed as inactive. In the case of `O=C(/C=C/C=C/c1ccc2c(c1)OCO2)N1CCCCC1` it was “inactive”. As for `CC=CC(F)(F)C(F)(F)C(F)(F)F`, the molecule was called inactive. `CCCCCCCCCCCCCCCC(=O)OCC`: the result was inactive. In the case of `O=CC1CC1` it was “inactive”; in that of `O=C1CCCC1`, “inactive”. In the case of `COC(=O)c1cc(Cl)ccc1[N+](=O)[O-]` it was “inactive”; in that of `CCC(CO)CO`, “inactive”. In the case of `O=C(Nc1ccccc1SSc1ccccc1NC(=O)c1ccccc1)c1ccccc1` it was “inactive”. Take `Cc1cnc(NC(=O)C2=C(O)c3ccccc3S(=O)(=O)N2C)s1`: the molecule was called inactive.

Turning to `C=CC(=O)OCCOC1C2CCC1C1CC=CC12` (stereo not given), the result was inactive. In the case of `CCCCCCC1(C)CCC(=O)O1` (stereo not given) it was “inactive”; in that of `Nc1ccc(N)c(Cl)c1`, “inactive”.

On to `C=C1C2CCC(C2)C1(C)C` (stereo not given), for which the molecule was called inactive. In the case of `Cc1cc(O)c(Cl)c(C)c1Cl` it was “inactive”; in that of `[Cl][Nd]([Cl])[Cl]`, “inactive”; in that of `C=C[Si](OC(C)=O)(OC(C)=O)OC(C)=O`, “inactive”. The result for `SCCc1cnccn1` reads “inactive”. As for `CCN(CC#N)c1cccc(C)c1`, the molecule was called inactive. On to `CCCCCCOC(=O)C(C)CC` (stereo not given), for which the molecule was classed as inactive. In the case of `CCCCCCCCCCOS(=O)(=O)O` it was “inactive”; in that of `O=[N+]([O-])c1ccc(CO)cc1`, “inactive”; in that of `Cc1cccc(N(C)C(=S)Oc2ccc3ccccc3c2)c1`, “inactive”. In the case of `CC1(C)O[C@@H]2C[C@H]3[C@@H]4C[C@H](F)C5=CC(=O)CC[C@]5(C)[C@H]4[C@@H](O)C[C@]3(C)[C@]2(C(=O)CO)O1` it was “inactive”; in that of `CCCCCCCC/C=C\CCCCCCCC(=O)OCCO`, “inactive”. In the case of `CCOCC(=O)O` it was “inactive”.

Regarding `FC(F)(F)C(=NOCC1OCCO1)c1ccc(Cl)cc1`, the molecule was called inactive.

With `CC/C=C\C/C=C\C/C=C\CCCCCCCC(=O)O`, the call was inactive.

For `CCCCCCCCC(=O)OCC`, the call was inactive.
